Bioassay records: PubChem BioAssay, National Center for Advancing Translational Sciences (NCATS)
S2 tox: reduces viability in counter-screen for ATXN expression inhibitors; S2 cells (HEK-293 line with an ATXN2-luciferase reporter) viability, CellTiter-Fluor protease fluorescence, 24 h; Potency, µM (titrated, usually from 56.7 µM), most hits filed as cytotoxic; actives 0.49% (n = 400,000); AID 651635; also: nearly all actives have a fitted effect of over 40% in size
HT1080 IDH1KD tx: HT-1080 IDH1 knockdown cell toxicity (counter line); HT-1080 IDH1 knockdown viability, ATP luminescence, 48 h; Potency, µM (doses to about 46.1 µM), for inactives: at the top dose activity, negative = toxicity, hits mostly cytotoxic; actives 2% (n = 360,000);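 also: 0% = DMSO wells and -100% = cell-free medium wells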
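HT-1080-IDH1KD cells (IDH1 knocked down), 750/well in RPMI with 5% FBS, treated with compound 48 h at 37 degrees C. Viability by CellTiter-Glo luminescence, normalised to DMSO and no-cell wells; concentration-response curves classed.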
KB-V1 cytotox: kills drug-selected multidrug resistant KB-V1 cells | actives 3.4% (n = 400,000) | KB-V1 MDR cells viability, CellTiter-Glo, 72 h | Potency, µM (highest dose often 46.1 µM), usual class: cytotoxic | AID 1347076; also: % is scaled to controls: 0 for no effect and ±100 for the full control effect; nearly all actives have a fitted effect of over 60% in size
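Readout: CellTiter-Glo luminescence, 10 min after addition. Cells: KB-V1 MDR subline, 72 h at 37 degrees C with compound. Analysis: corrected, normalized data fitted to concentration-effect curves.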
ATXN2 expr inh: reduces ATXN2 reporter expression in HEK-293 cells. HEK-293 ATXN2-luciferase reporter, luminescence, 24 h. Potency, µM (doses to about 57 µM), for the others: at the top dose activity change, negative = inhibition, most hits filed as inhibitors. actives 0.72% (n = 360,000); also: % is scaled to controls: 0 for no effect and ±100 for the full control effect; nearly all actives have a fitted effect of over 55% in size
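ATXN2-luciferase reporter cells (luciferase flanked by upstream and downstream ATXN2 gene portions) were treated 24 h at 37 °C with compounds at up to 57 uM. SteadyGlo luminescence gave expression; GF-AFC fluorescence gave viability.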
HT1080NT lethal: kills 2HG-producing HT-1080-NT fibrosarcoma cells; AID 686970; Potency, µM (series often up to 46.1 µM), without a hit: at the top dose activity, negative = less viability, usual class: cytotoxic; actives 1.6% (n = 360,000); HT-1080-NT fibrosarcoma viability, CellTiter-Glo ATP luminescence, 48 h;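 also: NT is the 2HG producing partner of a matched IDH1 knockdown line; 0% = DMSO-treated cells and -100% = media-only wells without cells; nearly all actives have a fitted effect of over 55% in size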
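A 48-hour cytotoxicity screen used HT-1080-NT cells plated 2 hours before compound delivery. ATP-based CellTiter-Glo luminescence measured viability, normalized to DMSO and no-cell controls.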
KB-3-1 tox: kills parental KB-3-1 adenocarcinoma cells; Potency, µM (top dose mostly 46.1 µM), actives largely listed as cytotoxic; actives 1.4% (n = 400,000); KB-3-1 viability, CellTiter-Glo ATP luminescence, 72 h; also: % is scaled to controls: 0 for no effect and ±100 for the full control effect; nearly all actives have a fitted effect of over 60% in size
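Viability of parental KB-3-1 cells, measured by CellTiter-Glo luminescence, followed a 72 h incubation at 37 °C with pinned compounds in phenol-red-free DMEM containing 10% FBS.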
Active calls of the source: *; i = inactive; ? = inconclusive; / = not tested or not shown; ! = repeats disagree; [ ] = dose if it differs, or a comment. Rows were chosen to be rich in hits. Some 6.2% of all compounds tested hit in one or more screens of this group. Calls follow the shape of the dose curve; as a rule, active = well fitted curve in the direction sought with a large enough effect; inconclusive = small, poorly fitted or top-dose-only effect, or another doubt; inactive = no such curve, though single readings can be large; an effect the other way counts as inactive or inconclusive. Potency is read from the fitted curve at half-maximal effect.

SMILES	S2 tox	HT1080 IDH1KD tx	KB-V1 cytotox	ATXN2 expr inh	HT1080NT lethal	KB-3-1 tox
c1ccc(-c2cc(N3CCOCC3)nc3ccccc23)cc1	i	?	21µM*	-8%	-12%	i
Cc1ccc(N/C(N)=N/c2nc(CSc3nnc(C)s3)cc(=O)[nH]2)c(C)c1	?	4.1µM*	?	/	2.6µM*	2.3µM*
C/C(=N\NC(=O)c1cccc(N/N=C(\C)c2cc(O)ccc2O)c1)c1cc(O)ccc1O	?	18µM*	?	?	23µM*	?
Fc1cccc(-c2nnn3c2nc(NC2CCCCC2)c2ccccc23)c1	i	/	i	20%	/	i
Cc1cc(NC(=O)c2ccc(C(C)(C)C)cc2)no1	i	-7%	i	65%	3%	i
CCOC(=O)c1noc2ncn(CC(=O)Nc3ccc(OC)c(Cl)c3)c(=O)c12	i	/	i	-2%	/	i
C=C1C=C(C(F)F)n2ncc(C(=O)N3CCc4ccccc4C3)c2N1	/	/	i	/	/	?
COc1ccc(NS(=O)(=O)c2ccc(OC)c(OC)c2)cc1OC	i	1%	21µM*	-11%	2%	i
CCN1CCN(c2nc(N)c([N+](=O)[O-])c(Nc3cccc(C)c3)n2)CC1	?	4%	3.3µM*	-14%	3%	?
CC(C)(C)C(=O)NCCCc1nc2ccccc2n1CCCOc1ccc(Cl)cc1	i	?	16µM*	-31%	?	?
C/C(=N\NC(=O)C(=O)Nc1cccc(Cl)c1C)c1ccncc1	?	?	21µM*	1%	12%	i
COCCn1c(SCC(=O)NCc2ccccc2)nc2ccccc21	i	-2%	i	-9%	-4%	i
CCCOc1c(OC)cccc1C1CC(=O)Nc2cc3c(cc21)OCCO3 (centres undefined)	?	?	?	-20%	?	?
N#CCSc1nnc(COc2cccc3ccccc23)n1-c1ccccc1	?	?	16µM*	?	?	16µM*
COC(=O)C1CCCCN1Cc1ccc2c(c1)CN(C(=O)c1ccc(F)cc1)CCO2 (centres undefined)	i	/	/	/	/	/
O=C(NCc1cccs1)C1CCN(C(=O)N2CCOc3ccccc32)CC1	/	/	i	/	/	i
Cc1ncoc1C(=O)N1CCOc2ccc(CN3CCC(Oc4cccnc4)CC3)cc2C1	i	/	/	/	/	/
CC(C)(C)C(=O)Nc1ccc2c(c1)C(=O)C(=O)c1ccccc1-2	/	0.79µM*	/	/	0.79µM*	/
COc1ccc(-c2cc(C)no2)cc1S(=O)(=O)N1CCN(c2ccc(C(C)=O)cc2)CC1	/	/	i	/	/	i
COC(=O)c1cc(CNC(=O)c2ccc(N(C)C)cc2)cc(NC(=O)c2ccccc2Cl)c1	i	/	/	/	/	/
CCc1cccc2c(C(=O)C(NC(C)CC)c3ccccc3)c[nH]c12 (centres undefined)	?	?	i	-14%	21µM*	i
COc1ccccc1/C=C/C(=O)c1c2c(c(C)[nH]c1=O)CCCC2	?	?	?	-38%	4.5µM*	i
COc1cc(/C=N/NC(=O)c2ccc(O)cc2)ccc1Oc1ccc([N+](=O)[O-])cn1	i	18µM*	i	/	?	i
COc1cccc(Nc2c(C(N)=O)cnc3c(C)cc(S(=O)(=O)c4cccc(C(=O)N(C)C)c4)cc23)c1	/	/	/	-14%[25.6 µM]	/	/
CCOC(=O)c1sc2cccc(F)c2c1S(=O)(=O)N1CCN(c2cccc(Cl)c2)CC1	i	/	i	-13%	/	i
SMILES	S2 tox	HT1080 IDH1KD tx	KB-V1 cytotox	ATXN2 expr inh	HT1080NT lethal	KB-3-1 tox
CN(C)CCCNc1cc(C(C)(C)C)nc2c(-c3ccccc3)cnn12	i	?	i	8%	21µM*	i
CCN1CCN(C(=O)c2ccc3c(c2)N(Cc2ccccc2F)C(=O)c2ccccc2S3=O)CC1 (centres undefined)	?	/	i	4%	/	i
N#CC(C#N)=c1ccc2c(c1)N1C3=C(CCCC3)CC3CCCCC31N=2 (centres undefined)	?	-1%	?	?	0%	?
O=C(c1ccc2nc(-c3ccco3)c(-c3ccco3)nc2c1)N1CCN(c2ccccc2)CC1	?	?	23µM*	?	-10%	i
Cc1ccc(S(=O)(=O)NCCC(=O)Nc2nnc(C3CC3)s2)cc1C	i	0%	i	3%	4%	i
Cc1c(C(=O)N(Cc2ccc(Cl)cc2)C2CCS(=O)(=O)C2)oc2ccccc12 (centres undefined)	i	-24%	8.2µM*	-4%	?	?
O=C(Nc1cc2c(cc1Br)OCCCO2)c1ccccc1	i	1%	21µM*	43%	-3%	i
Cc1cc(C)c(Cn2c(=O)n(Cc3ccccc3)c(=O)c3c(C)c(C)sc32)c(C)c1	i	/	i	6%	/	i
COc1ccccc1C1CN(Cc2cccc(OCCO)c2)Cc2ccccc2O1 (centres undefined)	i	/	/	/	/	/
Cc1cc(C(=O)NCc2nnc3n2CCN(Cc2ccc(F)cc2F)CC3)c(C)o1	i	/	/	/	/	/
CC(C)Oc1ccc(CNC(=O)C2CCN(C(=O)N3CC(C)Oc4ccccc43)CC2)cc1 (centres undefined)	/	/	i	/	/	i
Cc1cccc(C)c1OCC(O)CN(Cc1ccccc1O)C1CCCCC1 (centres undefined)	i	?	?	-30%	9.2µM*	?
Cc1cc(C)cc(NS(=O)(=O)c2ccc(N3CCCCS3(=O)=O)cc2)c1	i	/	?	-24%	/	i
N#Cc1c[nH]n2c(NC3CCCCC3)c(-c3cccc(Cl)c3)nc12	i	/	?	15%	/	i
N/C(=N\OC(=O)c1ccc(Cl)c(Cl)c1)c1ccccn1	i	?	i	27%	13%	i
Cc1ccc(SCC(=O)OCC(=O)NCCNC(=O)COC(=O)CSc2ccc(C)c(C)c2)cc1C	i	3%	i	2%	2%	0.0052µM*
CC1(Oc2ccc3ccccc3c2)CCN(Cc2cccn2-c2nccs2)C1 (centres undefined)	?	15µM*	i	-20%	21µM*	i
COc1ccc(-c2coc3c(C(=O)NCc4ccc(OC)c(OC)c4)cccc23)c(C)c1	?	4.1µM*	?	?	?	i
COc1ccc(C(=O)/C(C#N)=N/Nc2ccc([N+](=O)[O-])cc2)cc1	/	5.8µM*	8.2µM*	/	?	2.3µM*
COCc1c(C(=O)N2CCN(C(C)C)CC2)cnn1-c1nccc(-c2cc(C)sc2C)n1	i	/	/	/	/	/
